From PubChem BioAssay (NCI) come the findings set out here.

“And” between values parts separate entries of the source, which are not always exact repeats. Equal entries are not always repeated. This is part of a sample that, as a whole, favours compounds with a hit. Of some 83,000 tested, about 20% had one in any assay.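 Values shown are percent growth following 48 h exposure of cells in 96-well plates to a single concentration of compound; below 10 was considered active.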 The source made the active and inactive calls.

The test has as its system MDA-MB-468 breast. The test can be described thus: NCI-60 one-dose screen, 48 h (100 = growth as untreated, 0 = no growth, -100 = all killed). To be noted: 10 µM unless noted.
Take `COc1cc(OC)c(S(N)(=O)=O)cc1C(=O)/C=C/c1ccc(Cl)cc1`: the growth was -57.8% (active). Next, `CCN(CC)CCCC(C)Nc1c(-c2ccccc2)cnc2cc(Cl)ccc12` (stereo not given): 44.4% (inactive). Next, `CC(C)(C)c1cc(C(C)(C)C)cc(S(=O)(=O)Nc2cc3ccccc3cc2C(=O)NCCN)c1`: -69.6% (active); `CN1C(C(=O)Nc2ccccn2)=C(O)c2sc(Cl)cc2S1(=O)=O`: 98.7% (inactive).

For `CCCCN1CCN(c2ccc3nc(-c4ccc5nc(-c6ccc(C(F)(F)F)cc6)[nH]c5c4)[nH]c3c2)CC1`, the growth is -62.1% (active). Next, `O=C1C=CC(=O)C2=C1CCCC2`: 61.5% (inactive). `COc1ccc2c(c1)c(-c1nc(N)nnc1-c1c[nH]c3ccccc13)cn2C`: the growth is -9.57% (active). With `O=C(c1ccccc1)C1C(=O)N2C(=S)N(c3ccccc3)C(=O)C2C1c1ccc(Cl)cc1` (stereo not given), the growth was 0.678% (active). The figure for `OC[C@@H](O)[C@@H](O)CO` is 102% (inactive).

`FC(F)(F)c1ccc2c(c1)Sc1ccccc1N2`: the growth is 102% (inactive). Next, `Fc1ccc(CNc2c3ccccc3nc3ccccc23)cc1`: 11.5% (inactive); `COc1ccc(/C=c2\sc3n(c2=O)C2C(NN=3)N(C)C(=O)N2C)cc1` (stereo not given): -8.89% (active). The figure for `COc1ccc2c(c1)CC[C@@H]1[C@@H]2CC[C@]2(C)[C@@H](O)C(=O)C[C@@H]12` is 109% (inactive); for `CCc1ccc(Oc2c(-c3ccc(OCCc4cccc(C(F)(F)F)c4)cc3O)n[nH]c2C(F)(F)F)cc1` it is 22.5% (inactive). Next, `CNC(C)=O`: 102% (inactive); `COc1cc(C(=O)/C=C/c2cccc(Nc3ccnc4cc(Cl)ccc34)c2)cc(OC)c1OC`: -49.5% (active).

`ClCCn1cnc2c(SCc3ccccc3)ncnc21`: the growth is 74.8% (inactive). For the compound `CN(C)CCCC1(c2ccc(F)cc2)OCc2cc(-c3cncc4ccccc34)ccc21` (stereo not given), the growth is -4.62% (active). Next, `Cc1cc(C2(c3ccc(O)c(C)c3)OS(=O)(=O)c3ccccc32)ccc1O`: 98.9% (inactive); `CCCCN1CCCCn2c1nc1c2c(=O)n(C)c(=O)n1C`: 102% (inactive); `COc1cc(-c2cc(-c3cc4c([nH]c5ccccc54)c(-c4cc(OC)c(OC)c(OC)c4)n3)cc(-c3ccccc3)n2)cc(OC)c1OC`: 8.91% (active).

Regarding `O=C1/C(=C/c2ccccc2Br)COc2ccc(O)cc21`, the growth is 69.1% (inactive). Next, `COc1ccc(/C=N/OCC(O)CNCc2ccccc2)cc1OC1CCCC1` (stereo not given): 99.2% (inactive); `Cc1ccc2c(NCCCN(C)C)c3c(C)nn(C)c3nc2c1`: 22.1% (inactive). Next, `Nc1nc(SC/C=C/CCl)c2[nH]cnc2n1`: 103% (inactive) and 127% (inactive); `CC(C)c1ccc(Nc2n[nH]c(=S)s2)cc1`: 107% (inactive). As to `O=[N+]([O-])c1cc2c(cc1Br)C1C(C3C2C(Cl)(Cl)C(Cl)=C(Cl)C3(Cl)Cl)C(Cl)(Cl)C(Cl)=C(Cl)C1(Cl)Cl` (stereo not given), the growth is 95.7% (inactive). The figure for `O=C(N/N=C\c1ccc(-c2ccc(Br)cc2)o1)c1cc2oc(-c3cccc(C(F)(F)F)c3)cc2[nH]1` is 126% (inactive); for `CNCCn1c(=O)c2cc(OC)c(OC)cc2c2ccc3cc4c(cc3c21)OCO4` it is -53.9% (active). Regarding `C=CC(=O)Nc1cccc(-c2nc(SC)nc(NCc3ccccc3)c2C#N)c1`, the growth is 52.1% (inactive). On to `O=c1c2ccccc2cc2n1CCN=C2c1ccccc1`, for which the growth is 98.4% (inactive). For `NS(=O)(=O)c1ccc(CCNC(=O)/C=C/c2ccc(Cl)cc2)cc1`, the growth is 103% (inactive). Next, `FC(F)(F)c1cc(Nc2cccc(Oc3ccc(NC4=NCCN4)nc3)c2)ccc1Cl`: -37.6% (active); `COc1ccc(-c2csc(NC(=O)CN3CCN(c4cc5c(cc4F)c(=O)c(C(=O)O)cn5C4CC4)CC3)n2)cc1`: -0.675% (active). Next, `COc1cc(C(=O)N/N=C/c2cc3cc(OCc4ccccc4)ccc3nc2OC)cc(OC)c1OC`: 85.2% (inactive); `COc1cc(/C=C/CO)cc(OC)c1O[C@@H]1O[C@H](CO)[C@@H](O)[C@H](O)[C@H]1O`: 91.9% (inactive). As for `CCc1nc2cc(/C=C/C(=O)NO)c(F)cc2c(=O)n1CCc1ccccc1`, the growth is -32.9% (active). Next, `Brc1ccc2[nH]cc(-c3nc(-c4c[nH]c5ccncc45)cs3)c2c1`: -71.4% (active).

Take `O=C(NO)c1ccc(Cn2c(=O)n(-c3ccccc3F)c(=O)c3ccccc32)cc1`: the growth is -10.8% (active). Consider `CCCCNC(=O)Oc1ccc(/C(=C(/C)Cc2ccc(OC)cc2)c2ccc(OCCN3CCCCC3)cc2)cc1`, for which the growth is 60.1% (inactive).
